Experimental findings from PubChem BioAssay AID1628 (Sanford-Burnham Center for Chemical Genomics, 2009) are described below.

The campaign covered roughly 190,000 compounds. About 930 (0.49%) were called active. Some of the results follow. Results with a measured potency or affinity are listed apart. Values without a mark were called inactive.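 The calls were made as follows: active = z-score of insulin promoter reporter brightness in nuclei below -3 at 5 µM, with at least 500 cells counted; inconclusive = wells with under 500 cells, flagged as toxic or sparse; inactive = the rest.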

The assay is described as follows: decrease of insulin promoter-GFP reporter – imaging, high-content screening, mouse beta cells (AID 1628). Conditions: MIN6 insulin promoter GFP reporter, at 5 µM, active compounds read low.
Take `C/C(=N\NC(=O)c1cc(-c2ccccn2)nc2ccccc12)c1cccc([N+](=O)[O-])c1`: the z-score is 4.2.
Turning to `CCCCn1c(CN2CCN(c3cccc(Cl)c3)CC2)nc2c1c(=O)n(C)c(=O)n2C`, the z-score was -5.64 (active).
For `CCN1CCN(C(=O)c2cn(CC)c3ccc(S(=O)(=O)N(C)C)cc3c2=O)CC1` the value was 2.68.
Turning to `Cc1ccnc(N/C=C(\C#N)c2nc(-c3cccc(Br)c3)cs2)c1`, the z-score is 7.83.
For `CC1=Nc2ccccc2/C1=C/c1sc(=S)n(-c2cccc(C(=O)O)c2)c1O`, the z-score was 3.2.
On to `CC(=O)Oc1ccc2c(=O)c(-c3ccccc3)c(C)oc2c1`, for which the z-score is -0.21.
Take `Cc1cc(/C=C2/C(=O)N(C)C(=S)N2C)ccc1N1CCCC1`: the z-score is 15.4.
Turning to `CC(Cc1cccs1)NC(=O)Nc1ccccc1` (stereo not given), the z-score is -4.74 (active).
Consider `COc1cccc(C(=O)Nc2ccccc2C(=O)N2CCCC2)c1`, for which the z-score is 3.3.
Turning to `COc1cccc(/C=N/NC(=O)c2ccc(N(C)S(=O)(=O)c3ccccc3)cc2)c1OC`, the z-score is 3.8.
Regarding `Cc1ccc2c(c1)C(c1ccccc1)N(C(=O)c1cc3ccccc3oc1=O)CC(=O)N2` (stereo not given), the z-score was -4.42 (active).
On to `Cc1cc(C)n(C(=O)CCC2COc3ccccc3O2)n1` (stereo not given), for which the z-score was 3.53.
`Cc1c(CNC(=O)c2nn3c(c2Cl)NC(c2ccccc2)CC3C(F)(F)F)cnn1C` (stereo not given): the z-score is -4.22 (active).
Turning to `CCN(CC)S(=O)(=O)c1ccc2oc(C(=O)NCc3ccc(F)cc3)c(C)c2c1`, the z-score is -4.31 (active).
Turning to `CN(C)C(=O)CN(c1ccc2c(c1)OCO2)S(C)(=O)=O`, the z-score was 3.6.
Consider `COc1ccc(C(=O)/C=C/c2ccc(N(C)C)cc2)c(OC)c1`, for which the z-score is 15.9.
As for `CCOC(=O)N1CCC(NC(=O)c2cc(C(=O)Nc3ccc(OC)c(OC)c3)ccc2CO)CC1`, the z-score is 3.42.
Under `COC(CNC(=O)CSCc1nc(-c2ccc(SC)cc2)oc1C)OC` stands 2.32; under `COc1ccc(OC)c(C(c2nnnn2C2CCCC2)N2CCN(c3ccccc3F)CC2)c1` (stereo not given), -4.67 (active); under `CCOc1ccc(OCCCCn2ccnc2)cc1`, 3.52.
Consider `O=c1c2nnn(Cc3ccccc3)c2ncn1C/C=C/c1ccccc1`, for which the z-score was -5.83 (active).
For the compound `CCn1ncc(C2=NOC(C(=O)Nc3cccc(C(C)=O)c3)C2)c1C` (stereo not given), the z-score was -3 (active).
`Cc1nn(C)c(C)c1NC(=O)CSc1nnc(C)n1-c1ccccc1`: the z-score is 0.56.
For `CC(/C=C/c1ccco1)=N\NC(=O)C(O)c1ccccc1` (stereo not given) the value was -4.52 (active); for `CCN(CC)S(=O)(=O)c1cccc(-c2n[nH]c(=S)n2/N=C/c2ccc(C(=O)OC)cc2)c1`, -4.66 (active); for `NS(=O)(=O)c1ccc(NC(=S)NCc2ccccc2)cc1`, -4.47 (active).
Take `CC(=O)OC(C(=O)NCc1ccc(F)cc1)c1ccccn1` (stereo not given): the z-score was 3.91.
As for `CCOc1ccc(NS(=O)(=O)c2ccc(NS(=O)(=O)c3ccccc3)cc2)cc1`, the z-score was 7.53.
For the compound `Cc1cc(C)n(-c2ccc(C(=O)OCC(=O)N(CC(C)C)C3CCS(=O)(=O)C3)cc2)n1` (stereo not given), the z-score is 3.33.
In the case of `COc1ccc(C(=O)Nn2cnnc2)cc1OC`, the z-score is 4.36.
Under `COc1ccc(N2CCN(C(=O)CSc3nc4c(c(=O)n(C)c(=O)n4C)n3C(C)C)CC2)cc1` stands -3.09 (active).
Take `COc1ccccc1N/C(N)=N/c1nc(C(F)(F)F)cc(=O)[nH]1`: the z-score was 3.34.
For `CC1(C)Cc2c(c(-c3ccccc3)[nH]c(=O)c2C#N)CO1`, the z-score was 3.41.
Take `O=C(NCc1cn2ccccc2n1)c1ccco1`: the z-score was 3.67.
Consider `Cc1n[nH]c(C)c1N1C(=O)c2cccc3c(N4CCCCCC4)ccc(c23)C1=O`, for which the z-score was 8.27.
Under `CCCS(=O)(=O)N1CCC(C(=O)NCCC(C)C)CC1` stands 3.11.
Consider `COc1ccc2c(c1)NC(c1ccc(N(C)C)cc1)c1cccn1-2` (stereo not given), for which the z-score is 12.
On to `Cc1nn(C)c(C)c1CNC(=O)c1nn2c(c1Cl)NC(c1cccs1)CC2C(F)(F)F` (stereo not given), for which the z-score is -4.07 (active).
For `COc1cccc(-c2nc(N3CCCCC3C)c3ccccc3n2)c1O` (stereo not given), the z-score is -3.15 (active).
Under `CC(NC(=O)/C(C#N)=C1\N=C(NC(=O)c2ccco2)c2ccccc21)c1ccccc1` (stereo not given) stands 3.68; under `CC1CCN(S(=O)(=O)c2ccc(NC(=O)N3c4ccccc4Sc4ccccc43)cc2)CC1`, -3.77 (active).
On to `O=C1S/C(=C\c2ccc(N3CCOCC3)o2)C(=O)N1Cc1ccc(F)cc1`, for which the z-score is 8.79.
Turning to `COCc1c(C(=O)OCC(=O)c2c(N)n(CC(C)C)c(=O)n(C)c2=O)oc2ccccc12`, the z-score was -4.37 (active).
For `CCC(C)(C)C1CCc2c(sc(NC(=O)c3cccs3)c2C(N)=O)C1` (stereo not given) the value was -3.17 (active); for `COc1cc2cc(C)c3nnc(SCC(=O)Nc4cc(C)on4)n3c2cc1OC`, 5.98.
Regarding `COc1ccc(-n2c(Cc3cccn3C)nnc2SCC(=O)Nc2cccc(C)c2C)cc1`, the z-score is 3.05.
`COc1ccc(NC(=S)N(CCCN2CCOCC2)C(C)c2cc3cccc(OC)c3o2)cc1` (stereo not given): the z-score is 2.54.
On to `CC1(C)Cc2c(C#N)c(SCC(=O)c3ccccc3)nc(N3CCOCC3)c2CO1`, for which the z-score is -3.99 (active).
As to `O=C(O)CCCN=Cc1c(O)c2ccccc2oc1=O`, the z-score was 2.46.
Under `CCOC(=O)c1c2c3c(c(Cl)ccc3[nH]c1=O)C(=O)c1ccccc1-2` stands -3.28 (active); under `CNc1nc2c(c(=O)n(C)c(=O)n2C)n1Cc1ccccc1`, -5.04 (active).
As to `Cc1nc2ncnn2c(N2CCCC(C(=O)Nc3ccc4c(c3)CCC4)C2)c1C` (stereo not given), the z-score is -5.29 (active).
For `Cc1cc(C)c2nc(NNC(=O)c3cc(-c4cccs4)nc4ccccc34)sc2c1`, the z-score was 3.73.
`Cc1sc2ncnc(Sc3ccccc3C(=O)Nc3ccc(Br)cc3)c2c1C`: the z-score was -5.49 (active).
As for `O=C(Nc1ccc(Cl)cn1)c1ccc([N+](=O)[O-])o1`, the z-score is -3.08 (active).
On to `NS(=O)(=O)c1cccc2cccnc12`, for which the z-score was 5.52.
For the compound `CCN(CC)C(=O)Oc1cc(=O)n(C)c2ccccc12`, the z-score is -3.24 (active).
Consider `CCCS(=O)(=O)N1CCC(C(=O)N2CCOCC2)CC1`, for which the z-score was 4.02.
On to `COc1cccc(NC(=O)Cn2c(SCC(=O)N3CCOCC3)nc3ccccc32)c1`, for which the z-score is -4.09 (active).
On to `CN(C)C(=O)C1C2NC(=S)N(c3cccc(Cl)c3)C1(C)Oc1ccc(Cl)cc12` (stereo not given), for which the z-score was 3.51.
`c1nc(N2CCNCC2)c2sc3nc(N4CCOCC4)c4c(c3c2n1)CCC4`: the z-score was -3.71 (active).
`CN1C(=O)CC(N2CCN(Cc3ccc(Cl)cc3)CC2)C1=O` (stereo not given): the z-score is 3.88.
Take `CCOC(=O)c1ccc(CSc2nnc(-c3ccncc3)n2N)cc1`: the z-score is 3.8.
On to `Cc1nc([N+](=O)[O-])c(N2CCN(Cc3ccccc3)CC2)n1Cc1ccccc1`, for which the z-score is -3.12 (active).
Turning to `CCOC(=O)c1ccc(NC(=O)COc2ccc(S(=O)(=O)NC(C)CC)cc2)cc1` (stereo not given), the z-score was 3.08.
Take `O=C(CSc1nc(Cc2ccccc2)nc2ccccc12)Nc1nc2c(s1)CCCC2`: the z-score was -3.54 (active).
As to `CC(=O)c1c(COC(=O)c2ccncc2)nc2ccccc2[n+]1[O-]`, the z-score is 4.18.
On to `O=[N+]([O-])c1ccc(Cc2nnc(-c3ccccc3Cl)o2)cc1`, for which the z-score is 2.55.
Consider `COc1ccc2cc(C(c3nnnn3C(C)(C)C)N3CCc4ccccc4C3)c(=O)[nH]c2c1` (stereo not given), for which the z-score is -5.1 (active).
For `CCOc1ccc(C2=C(C=Nc3c(C)n(C)n(-c4ccccc4)c3=O)C(c3ccc(F)cc3)c3ccccc3O2)cc1` (stereo not given) the value was -4.16 (active); for `CN1c2ccccc2N(C)C1c1c(O)ccc2ccccc12`, 1; for `COC(=O)c1c(NC(=O)CC2Nc3cc(C)c(C)cc3NC2=O)sc(C)c1C` (stereo not given), 6.44.
For `CCc1ccccc1NC(=S)N(CCN(C)C)C(C)c1ccccn1` (stereo not given) the value was -5.14 (active).
For the compound `CC(C)=CCc1c2c(c3occ(-c4ccc(O)cc4)c(=O)c3c1O)C=CC(C)(C)O2`, the z-score was -0.49.
Consider `CC(=O)Oc1ccc2c(c1)Oc1cc(OC(C)=O)ccc1C21OC(=O)c2ccccc21`, for which the z-score was 15.3.
In the case of `O=[N+]([O-])c1ccc(N/N=C/c2ccc[nH]2)cc1`, the z-score was 12.9.
As for `COc1ccc(CN(CC2CCC(C(=O)O)CC2)C(=S)Nc2cccc(C)c2)cc1` (stereo not given), the z-score is 3.65.
For `Cc1ccn2c(Nc3ccccc3C)c(-c3ccccn3)nc2c1` the value was -3.6 (active).
In the case of `CCOc1ccc(-n2c(O)c(/C=N/Nc3nnc(C)c(=O)[nH]3)c3ccccc3c2=O)cc1`, the z-score is -5.62 (active).
As to `COc1ccc(C2=CC(c3ccc(OC)c(OC)c3)n3nnnc3N2)c(OC)c1` (stereo not given), the z-score is -3.02 (active).
For `Cc1c(C(=O)NCc2cccnc2)oc2ccc(S(=O)(=O)N3CCCCCC3)cc12` the value was -5.16 (active); for `CC1CCN(C(=O)CNS(=O)(=O)c2ccc(Br)s2)CC1`, 3.37; for `Cc1sc2nc(-c3cccs3)nc(N3CCCN(C)CC3)c2c1C`, -3.73 (active).
`S=C(Nc1ccc(Nc2ccccc2)cc1)Nc1ccccn1`: the z-score was -3.32 (active).
Take `Nc1c(C(=O)O)sc2nc(-c3ccccc3)cc(-c3ccccc3)c12`: the z-score was 4.64.
For the compound `CC(=O)Nc1sc(/C(C#N)=C/c2ccc(Cl)c(Cl)c2)nc1-c1ccc(C)cc1`, the z-score is 17.4.
Turning to `CC(=O)Nc1ccc(N=Cc2c(O)c(C(=O)Nc3ccccc3)cc3ccccc23)cc1`, the z-score was 3.59.
Consider `COc1ccc(CCNC(=S)Nc2ccc(C)cc2C)cc1`, for which the z-score was -3.98 (active).
As to `COc1cccc(C2C3CN(C)CC=C3C(C#N)=C(N)C2(C#N)C#N)c1OC` (stereo not given), the z-score is 13.7.
With `COc1ccc(NC2=Nc3ccccc3N3C2=Nc2c(c(C)nn2-c2ccc(C)cc2)C3c2cccnc2)cc1` (stereo not given), the z-score is 3.08.
